± gives the standard deviation.
Legend:
Conditions in all cases: modulator concentration 10 µM
[1] = system: RAW-Dual (murine macrophage reporter line); assay: NF-kB reporter (SEAP) activity fold change vs agonist alone; higher = enhanced NF-kB activity
Method in brief: (§1)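 Overnight stimulation with a PRR agonist followed pre-incubation for 1 hour at 37 °C with compound at 10 μM final. This was done in RAW-Dual murine macrophage reporter cells seeded at 50 000 per well in 384-well plates. NF-κB (SEAP, QUANTI-Blue absorbance at 620 nm) and IRF (Lucia luciferase, QUANTI-Luc luminescence) were read from the supernatant. Each reporter's fold change relative to the mean agonist-only control on the same plate was averaged over replicate plates.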

[2] = system: RAW-Dual (murine macrophage reporter line); assay: IRF reporter (Lucia luciferase) activity fold change vs agonist alone; higher = enhanced IRF activity
Method in brief: as §1

[3] = system: RAW-Dual (murine macrophage reporter line); assay: viability score (confluency relative to resting cells, overnight) (fraction); higher = more viable, active = viable (0.7 or more)
Method in brief: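 RAW-Dual macrophages in 384-well plates were incubated overnight with compound, final concentration 10 μM. Confluency images from IncuCyte were processed in IncuCyte software into two masks covering all imaged wells. The viability score is each well's confluency relative to resting cells, and a compound met the cutoff when both masks exceeded 70% of resting cells.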

[4] = agonist: CpG ODN 1826 0.5 ug/mL

| Compound | NF-kB reporter [1, 4] | NF-kB reporter ([1]; agonist: LPS 0.1 ug/mL) | NF-kB reporter ([1]; agonist: MPLA […]) | IRF reporter ([2]; agonist: 3'3'-cGAMP 10 ug/mL) | IRF reporter ([2]; agonist: LPS 0.1 ug/mL) | IRF reporter ([2]; agonist: MPLA […]) | viability score [3] |
| --- | --- | --- | --- | --- | --- | --- | --- |
| CCC1SC(=NN=Cc2cccc3ccccc23)NC1=O (configuration not stated) | 1.08 ± 0.14 | 0.974 ± 0.087 | 0.972 ± 0.044 | 0.92 ± 0.034 | 1.01 ± 0.085 | 0.974 ± 0.2 | 1 (active) |
| COc1ccc(CNCc2ccc3ccccc3c2)c(OC)c1 | 0.163 ± 0.026 | 1.08 ± 0.09 | 1.79 ± 0.56 | 0.644 ± 0.046 | 1.74 ± 0.38 | 2.05 ± 0.59 | 0.688 (inactive) |
| O=c1c(O)c(-c2ccc(O)cc2O)oc2cc(O)cc(O)c12 | 1.03 ± 0.28 | 1.1 ± 0.066 | 1.01 ± 0.085 | 0.739 ± 0.027 | 1.11 ± 0.21 | 1.14 ± 0.14 | 1 (active) |
| O=C(C=Cc1ccccc1)NC(NC(=S)Nc1ccc(Cl)cc1)C(Cl)(Cl)Cl (configuration not stated) | 1.16 ± 0.11 | 0.783 ± 0.11 | 5.38 ± 0.2 | 0.404 ± 0.07 | 0.804 ± 0.036 | 1.74 ± 0.19 | 0.166 (inactive) |
| CCOC(=O)c1c(N2C(=O)C3C4C=CC(O4)C3C2=O)sc2c1CCCC2 (configuration not stated) | 0.87 ± 0.067 | 0.792 ± 0.11 | 0.77 ± 0.092 | 0.775 ± 0.038 | 0.962 ± 0.12 | 0.967 ± 0.18 | 0.934 (active) |
| COc1ccc2c(C)nc(Nc3nc(C)cc(-c4ccccc4)n3)nc2c1 | 0.791 ± 0.079 | 0.879 ± 0.065 | 1.07 ± 0.1 | 0.914 ± 0.043 | 1.28 ± 0.12 | 1.37 ± 0.17 | 1.03 (active) |
| COc1ccc(C=NNC(=O)CSc2nnc(-c3ccccc3)n2-c2ccccc2)cc1OC | 1.14 ± 0.091 | 1.14 ± 0.074 | 1.09 ± 0.045 | 0.845 ± 0.059 | 0.958 ± 0.056 | 1 ± 0.076 | 0.996 (active) |
| COC1CCN(C2CCN(S(=O)(=O)c3ccccc3)CC2)CC1 | 0.839 ± 0.077 | 1.01 ± 0.082 | 0.977 ± 0.062 | 0.981 ± 0.065 | 1.08 ± 0.14 | 1.03 ± 0.23 | 1.01 (active) |
| CCOC(=O)N1CCC(=C2c3ccc(Cl)cc3CCc3cccnc32)CC1 | 1.07 ± 0.24 | 1.09 ± 0.21 | 0.953 ± 0.053 | 0.725 ± 0.04 | 1.06 ± 0.097 | 1.33 ± 0.29 | 0.989 (active) |
| Fc1ccc(Nc2nc(NN=Cc3ccc(Cl)cc3)nc(N3CCCCC3)n2)cc1 | 1.02 ± 0.087 | 0.949 ± 0.13 | 1.01 ± 0.1 | 1 ± 0.032 | 1.14 ± 0.12 | 1.24 ± 0.2 | 1.05 (active) |
| Cc1cc(OCc2nc(-c3ccc(Cl)cc3Cl)no2)ccc1Br | 1.03 ± 0.17 | 0.988 ± 0.12 | 1.63 ± 0.8 | 0.984 ± 0.039 | 1.15 ± 0.13 | 1.15 ± 0.21 | 1.01 (active) |
| COc1ccc(-c2cc(C(F)(F)F)n3nc(C(=O)Nc4cc(OC)c(OC)c(OC)c4)c(Cl)c3n2)cc1OC | 0.885 ± 0.081 | 1.01 ± 0.089 | 0.795 ± 0.058 | 0.566 ± 0.14 | 1.27 ± 0.19 | 1.1 ± 0.12 | 1.01 (active) |
| Cc1cc(OC2CCN(C(=O)c3csc(C)n3)CC2)nc(C)n1 | 1.01 ± 0.051 | 1.11 ± 0.095 | 0.923 ± 0.068 | 0.954 ± 0.088 | 1.23 ± 0.12 | 1.15 ± 0.23 | 1.01 (active) |
| CCCCNc1ccc(C(=O)OCCN(C)C)cc1.Cl | 0.906 ± 0.12 | 0.983 ± 0.31 | 0.987 ± 0.055 | 0.824 ± 0.039 | 1.15 ± 0.34 | 1.09 ± 0.086 | 1.01 (active) |
| CC(C)c1c(C(=O)Nc2ccccc2)c(-c2ccccc2)c(-c2ccc(F)cc2)n1CC[C@@H](O)C[C@@H](O)CC(=O)O [Prestw-1232] | 1.63 ± 0.21 | 1.05 ± 0.11 | 1.16 ± 0.033 | 0.893 ± 0.036 | 0.928 ± 0.068 | 1.13 ± 0.12 | 0.995 (active) |
| O=c1[nH]c(=O)n(C2CC(O)C(CO)O2)cc1F (configuration not stated) | 1.67 ± 0.13 | 0.714 ± 0.057 | 0.978 ± 0.1 | 0.321 ± 0.025 | 0.684 ± 0.14 | 0.545 ± 0.12 | 1.04 (active) |
| O=C(NCCNC(=O)c1ccccc1Cl)c1ccc(NC(=O)C2CC2)cc1 | 0.924 ± 0.04 | 1.01 ± 0.084 | 1.67 ± 0.56 | 1.02 ± 0.052 | 1.36 ± 0.25 | 1.69 ± 0.5 | 0.98 (active) |
| Cc1cc(Cl)ccc1OCC(O)CN1CC(C)OC(C)C1.Cl (configuration not stated) | 0.764 ± 0.068 | 0.939 ± 0.1 | 0.934 ± 0.081 | 0.937 ± 0.043 | 1.05 ± 0.068 | 1.01 ± 0.087 | 0.977 (active) |
| Cc1c(-c2ccccc2)oc2c(C(=O)OCCN3CCCCC3)cccc2c1=O.Cl | 1.21 ± 0.31 | 1.01 ± 0.075 | 0.977 ± 0.067 | 0.883 ± 0.052 | 1.35 ± 0.22 | 1.35 ± 0.16 | 1.01 (active) |
| NC(=O)C1CCCN1c1ncccc1C(F)(F)F (configuration not stated) | 1.16 ± 0.068 | 1.09 ± 0.089 | 0.994 ± 0.028 | 1.01 ± 0.088 | 1.06 ± 0.063 | 1.01 ± 0.1 | 0.997 (active) |
| O=C(Cc1ccc(NC(=O)c2ccc(OC(F)(F)F)cc2)cc1)NCC(F)(F)F | 1.22 ± 0.094 | 1.04 ± 0.12 | 0.994 ± 0.031 | 0.984 ± 0.055 | 1.03 ± 0.077 | 1.04 ± 0.18 | 0.999 (active) |
| CC(=NN1CCN(C2c3ccccc3-c3ccccc32)CC1)c1ccccc1O | 0.953 ± 0.12 | 0.94 ± 0.052 | 0.962 ± 0.069 | 1.02 ± 0.036 | 1.35 ± 0.12 | 0.984 ± 0.086 | 1.02 (active) |
| CC(=O)Oc1cc2c(s1)CCN(C(C(=O)C1CC1)c1ccccc1F)C2.Cl (configuration not stated) | 0.767 ± 0.1 | 0.727 ± 0.11 | 0.77 ± 0.043 | 0.779 ± 0.073 | 1.01 ± 0.088 | 0.998 ± 0.12 | 0.983 (active) |
| O=C1CCCc2[nH]ccc21 | 1.03 ± 0.12 | 1.03 ± 0.11 | 1.01 ± 0.092 | 1.02 ± 0.084 | 1.04 ± 0.094 | 0.998 ± 0.21 | 0.999 (active) |
| C[C@@H](O)[C@H]1C(=O)N2C(C(=O)O)=C(SCCNC=N)C[C@H]12 [Prestw-519] | 1.17 ± 0.11 | 0.986 ± 0.13 | 0.951 ± 0.036 | 0.981 ± 0.043 | 0.96 ± 0.044 | 0.928 ± 0.092 | 0.994 (active) |
| O=S(=O)(c1ccc(-n2cccn2)cc1)N1CC(n2cc(C3CC3)nn2)C1 | 1.01 ± 0.068 | 1.11 ± 0.1 | 0.939 ± 0.066 | 0.966 ± 0.076 | 1.21 ± 0.077 | 0.999 ± 0.085 | 0.993 (active) |
